# Test results: ChEMBL document CHEMBL1961873, “Compounds: GSK PKIS; Assays: Nanosyn kinase panel” (2012)
# Target: T1, Dual specificity tyrosine-phosphorylation-regulated kinase 2 (Homo sapiens) (UniProt Q92630);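 note: reported values are means of DYRK2 inhibition from screening the GSK PKIS collection at 1 µM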
# T1 sequence (whole entry): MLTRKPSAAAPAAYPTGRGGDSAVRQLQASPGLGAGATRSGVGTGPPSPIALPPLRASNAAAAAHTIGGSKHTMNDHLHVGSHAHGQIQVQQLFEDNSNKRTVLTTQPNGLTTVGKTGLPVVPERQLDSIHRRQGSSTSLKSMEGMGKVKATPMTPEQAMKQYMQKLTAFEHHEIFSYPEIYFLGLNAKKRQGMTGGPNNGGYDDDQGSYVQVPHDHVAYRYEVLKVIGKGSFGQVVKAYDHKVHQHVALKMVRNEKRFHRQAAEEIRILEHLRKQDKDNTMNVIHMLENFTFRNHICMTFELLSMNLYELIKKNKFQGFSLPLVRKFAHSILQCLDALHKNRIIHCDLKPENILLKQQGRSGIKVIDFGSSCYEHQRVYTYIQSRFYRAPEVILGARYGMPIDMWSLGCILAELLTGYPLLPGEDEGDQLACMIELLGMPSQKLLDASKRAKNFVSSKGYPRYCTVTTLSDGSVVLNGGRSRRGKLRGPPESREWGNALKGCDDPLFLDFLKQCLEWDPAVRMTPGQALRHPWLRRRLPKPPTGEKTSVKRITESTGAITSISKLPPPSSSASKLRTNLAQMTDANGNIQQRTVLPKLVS
# Details: at 1 µM
row,SMILES,inhibition [%]
1,Cc1ccc(C(=O)NC2CC2)cc1-c1ccc2[nH]ncc2c1,-3.69
2,OCc1ccc(-c2nc(-c3ccccn3)c(-c3ccc4c(c3)OCO4)[nH]2)cc1,3.63
3,CC(C)c1ccc2c(c1)NC(=O)/C2=N/Nc1ccc(S(N)(=O)=O)cc1,-0.44
4,CN(C)C(=O)O[C@@H]1CN[C@@H](C#Cc2cc3ncnc(Nc4ccc(OCc5cccc(F)c5)c(Cl)c4)c3s2)C1,-0.32
5,COc1cccc(-n2nc(C)c3c(N/N=C(\C)c4ccncc4)ncnc32)c1,4.22
6,COC(=O)c1ccc2c(c1)C(=Cc1cc(Br)c(O)c(Br)c1)C(=O)N2,18.8
7,Oc1cccc(-c2nc(-c3ccccc3)[nH]c2-c2ccncc2)c1,5.4
8,NS(=O)(=O)c1ccc(N/N=C2\C(=O)Nc3ccc(Cl)cc32)cc1,3.44
9,COC(=O)Nc1nc2cc(Oc3ccc(NC(=O)Nc4cccc(Br)c4)cc3)ccc2[nH]1,3.59
10,COC(=O)c1cncc(/C=C/c2c(C)cc(O)cc2C)c1,4
11,COc1cc(/C=N/Nc2ncnc3c2cnn3C(C)C)ccc1O,5.67
12,CCS(=O)(=O)c1ccc(OC)c(Nc2nccc(N(C)c3ccc4c(C)n[nH]c4c3)n2)c1,2.34
13,[O-][S+]1CCN(Cc2ccc(-c3ccc4ncnc(Nc5ccc(OCc6ccccc6)c(Cl)c5)c4c3)o2)CC1,0.17
14,c1ccc(Cc2nc3ccc(Nc4ncnc5ccccc45)cc3[nH]2)cc1,3.84
15,CCS(=O)(=O)c1ccc(OC)c(Nc2ncc(-c3cccc(OC)c3)o2)c1,18.4
16,CCn1c(-c2nonc2N)nc2ccc(F)cc21,4.15
17,CN(C)c1cc2c(Nc3ccc4c(cnn4Cc4ccccc4)c3)ncnc2cn1,2.63

row,SMILES,inhibition [%]
1,COc1cc2ncnc(Nc3ccc4c(cnn4Cc4ccccc4)c3)c2cc1OC,2.95
2,O=C1Nc2ccc(-c3cccnc3)cc2C1=Cc1cc(Br)c(O)c(Br)c1,15.5
3,COc1cc2ncnc(Nc3ccc(C)c(O)c3)c2cc1OC,4.5
4,Cc1ccc2c(-c3ccnc(Nc4ccc5c(c4)OCCO5)n3)c(-c3ccc(C(F)(F)F)cc3)nn2n1,-1.15
5,Cc1ccc2c(-c3ccnc(Nc4cccc(C(F)(F)F)c4)n3)c(-c3ccccc3)nn2n1,5.83
6,C[C@@H](Oc1cc(-n2cnc3ccc(OC[C@@H](O)CO)cc32)sc1C(N)=O)c1ccccc1Cl,1.61
7,CN(C)CCCn1c(-c2nonc2N)nc2cnccc21,3.79
8,CN(c1ccc(NC(=O)Nc2ccc(OC(F)(F)F)cc2)cc1)c1ccnc(Nc2cccc(S(N)(=O)=O)c2)n1,3.14
9,O=C1Nc2ccccc2/C1=C/Nc1ccc2[nH]c(=O)[nH]c2c1,11.1
10,Cc1ccc2c(c1)/C(=N/Nc1ccc(S(N)(=O)=O)cc1)C(=O)N2,-0.62
11,CCCN1CCCC(c2ccc(Nc3nc(Nc4cc(F)ccc4C(N)=O)c4cc[nH]c4n3)c(OC)c2)C1 (stereo not drawn),82.3
12,Nc1nccc(-c2c(-c3ccc(F)cc3)nn3cc(C(F)(F)F)ccc23)n1,-1.97
13,NS(=O)(=O)c1ccc(-c2cc3ccncc3cc2OCc2ccccc2)cc1,3.11
14,NC(=O)c1sc(-n2cnc3ccccc32)cc1OCc1ccccc1Br,5.8
15,O=S(=O)(CCOCc1ccc(-c2ccc3ncnc(Nc4ccc(OCc5cccc(F)c5)c(Cl)c4)c3c2)o1)c1ccccc1,2.34
16,Nc1ccc(C#Cc2cncnc2Nc2ccc(OCc3cccc(F)c3)c(Cl)c2)cc1,0.41
17,ON=C1CCc2cc(-c3nc(C4CCNCC4)[nH]c3-c3ccncc3)ccc21,1.2

# Target: Glycogen synthase kinase-3 alpha (Homo sapiens) (UniProt P49840);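 note: values are mean inhibition of GSK3A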
# Sequence (P49840 2-483 limits assumed): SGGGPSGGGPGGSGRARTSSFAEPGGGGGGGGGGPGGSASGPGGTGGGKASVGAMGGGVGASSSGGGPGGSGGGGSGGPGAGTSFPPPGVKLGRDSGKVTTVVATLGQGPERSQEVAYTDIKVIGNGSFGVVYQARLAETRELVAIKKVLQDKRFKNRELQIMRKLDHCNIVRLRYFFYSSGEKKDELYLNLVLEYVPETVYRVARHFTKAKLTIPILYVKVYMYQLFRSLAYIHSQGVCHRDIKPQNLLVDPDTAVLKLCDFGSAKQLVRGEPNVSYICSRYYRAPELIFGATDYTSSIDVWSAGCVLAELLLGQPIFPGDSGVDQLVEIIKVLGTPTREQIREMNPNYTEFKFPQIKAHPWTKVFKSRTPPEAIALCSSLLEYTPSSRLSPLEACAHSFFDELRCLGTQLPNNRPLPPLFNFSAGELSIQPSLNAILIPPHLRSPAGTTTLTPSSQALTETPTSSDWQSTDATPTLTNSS
# Details: at 0.1 µM
row,SMILES,inhibition [%]
1,Cc1ccc(C(=O)NC2CC2)cc1-c1ccc2[nH]ncc2c1,-1.07
2,OCc1ccc(-c2nc(-c3ccccn3)c(-c3ccc4c(c3)OCO4)[nH]2)cc1,2.15
3,CC(C)c1ccc2c(c1)NC(=O)/C2=N/Nc1ccc(S(N)(=O)=O)cc1,4.22
4,CN(C)C(=O)O[C@@H]1CN[C@@H](C#Cc2cc3ncnc(Nc4ccc(OCc5cccc(F)c5)c(Cl)c4)c3s2)C1,1.34
5,COc1cccc(-n2nc(C)c3c(N/N=C(\C)c4ccncc4)ncnc32)c1,4.39
6,COC(=O)c1ccc2c(c1)C(=Cc1cc(Br)c(O)c(Br)c1)C(=O)N2,9.38
7,Oc1cccc(-c2nc(-c3ccccc3)[nH]c2-c2ccncc2)c1,5.29
8,NS(=O)(=O)c1ccc(N/N=C2\C(=O)Nc3ccc(Cl)cc32)cc1,17.3
9,COC(=O)Nc1nc2cc(Oc3ccc(NC(=O)Nc4cccc(Br)c4)cc3)ccc2[nH]1,2.27
10,COC(=O)c1cncc(/C=C/c2c(C)cc(O)cc2C)c1,7.07
11,COc1cc(/C=N/Nc2ncnc3c2cnn3C(C)C)ccc1O,6.47
12,CCS(=O)(=O)c1ccc(OC)c(Nc2nccc(N(C)c3ccc4c(C)n[nH]c4c3)n2)c1,2.43
13,[O-][S+]1CCN(Cc2ccc(-c3ccc4ncnc(Nc5ccc(OCc6ccccc6)c(Cl)c5)c4c3)o2)CC1,1.1
14,c1ccc(Cc2nc3ccc(Nc4ncnc5ccccc45)cc3[nH]2)cc1,5.62
15,CCS(=O)(=O)c1ccc(OC)c(Nc2ncc(-c3cccc(OC)c3)o2)c1,1.96
16,CCn1c(-c2nonc2N)nc2ccc(F)cc21,3.78
17,CN(C)c1cc2c(Nc3ccc4c(cnn4Cc4ccccc4)c3)ncnc2cn1,1.84

row,SMILES,inhibition [%]
1,COc1cc2ncnc(Nc3ccc4c(cnn4Cc4ccccc4)c3)c2cc1OC,4.71
2,O=C1Nc2ccc(-c3cccnc3)cc2C1=Cc1cc(Br)c(O)c(Br)c1,4.28
3,COc1cc2ncnc(Nc3ccc(C)c(O)c3)c2cc1OC,4.81
4,Cc1ccc2c(-c3ccnc(Nc4ccc5c(c4)OCCO5)n3)c(-c3ccc(C(F)(F)F)cc3)nn2n1,5.44
5,Cc1ccc2c(-c3ccnc(Nc4cccc(C(F)(F)F)c4)n3)c(-c3ccccc3)nn2n1,22.6
6,C[C@@H](Oc1cc(-n2cnc3ccc(OC[C@@H](O)CO)cc32)sc1C(N)=O)c1ccccc1Cl,0.1
7,CN(C)CCCn1c(-c2nonc2N)nc2cnccc21,2.45
8,CN(c1ccc(NC(=O)Nc2ccc(OC(F)(F)F)cc2)cc1)c1ccnc(Nc2cccc(S(N)(=O)=O)c2)n1,2.09
9,O=C1Nc2ccccc2/C1=C/Nc1ccc2[nH]c(=O)[nH]c2c1,3.7
10,Cc1ccc2c(c1)/C(=N/Nc1ccc(S(N)(=O)=O)cc1)C(=O)N2,4.1
11,CCCN1CCCC(c2ccc(Nc3nc(Nc4cc(F)ccc4C(N)=O)c4cc[nH]c4n3)c(OC)c2)C1 (stereo not drawn),1.49
12,Nc1nccc(-c2c(-c3ccc(F)cc3)nn3cc(C(F)(F)F)ccc23)n1,-1.1
13,NS(=O)(=O)c1ccc(-c2cc3ccncc3cc2OCc2ccccc2)cc1,2.45
14,NC(=O)c1sc(-n2cnc3ccccc32)cc1OCc1ccccc1Br,5.13
15,O=S(=O)(CCOCc1ccc(-c2ccc3ncnc(Nc4ccc(OCc5cccc(F)c5)c(Cl)c4)c3c2)o1)c1ccccc1,2.99
16,Nc1ccc(C#Cc2cncnc2Nc2ccc(OCc3cccc(F)c3)c(Cl)c2)cc1,2.01
17,ON=C1CCc2cc(-c3nc(C4CCNCC4)[nH]c3-c3ccncc3)ccc21,1.4
